# Experimental data published in the supplement of paper PMC8728848.
# Only a selection was taken, and the strongest signals are over-represented in it overall.
# B1: GS7807G-bfa-506-18-506 (Bacteroides fragilis) (protein)
# chain: ASCDKFDEINTDPDATTKVTSSLLATGLLLDITSSSASKSFIYDELLAKQMAWGESMEDYQYNVFGRSGFGGYTTLINAQKMVESVSDDNVNAYDGLAHFIKAYKIFYMSMEMGDLPYEEALQGELGLVRPKYNTQKEVMNFILSDLETAYELFSTAKDFDGDPILGGSISKWKKATTAFQLKVLMHLSKKESDADLKVKERFARIVASGSLMESNEDNLQMKYADKANTVYPFHNTNTKHAGYAMLSTMLIDKFKATGDIRMFYYAKPAKAKLNEGVTADSWDAYIGTDPSLPFEQIEKAYATEQYSGFNARYTDYPSGEPVVRLGYAEQNFILAEAAVRGWISGDASAYYKKAIRAHMEFIASNTPDEEVYHHGHPITEEAIAAFLETPAIQLSGEKEEDIEKILTQRYLASFMQHPYDVYYDYRRTGYPVLPINPATNRNTMNDRLPMRWMYPKSESDYNLEHQNEALERQFGGVDDVNKLMWILQ
# What was measured:
# Test in all cases: glycan array binding signal (z-score within array); higher = stronger binding
# Conditions in all cases: glycan notation: IUPAC condensed, linker removed
# [1] = molecular target: Fuc(a1-2)Gal(b1-3)GlcNAc(b1-2)Man(a1-3)[Fuc(a1-2)Gal(b1-3)GlcNAc(b1-2)Man(a1-6)]Man(b1-4)GlcNAc(b1-4)[Fuc(a1-6)]GlcNAc
# In short: (§1)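 Arrays were curated from the Consortium for Functional Glycomics database, 3228 in total, and kept only where the protein sequence was available. Binding is expressed as a within-array Z-score. This score was averaged across arrays of the same protein sequence at different concentrations or buffers and across linkers, and negative values can be read as non-binding.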
# [2] = molecular target: Fuc(a1-2)Gal(b1-3)GlcNAc(b1-3)[Fuc(a1-2)Gal(b1-3)GlcNAc(b1-6)]GalNAc
# In short: as §1
# [3] = molecular target: Fuc(a1-2)Gal(b1-3)GlcNAc(b1-3)[Gal(b1-4)GlcNAc(b1-6)]Gal(b1-4)Glc
# In short: as §1
# [4] = molecular target: Fuc(a1-2)Gal(b1-3)GlcNAc(b1-3)[Neu5Ac(a2-6)Gal(b1-4)GlcNAc(b1-6)]Gal(b1-4)Glc
# In short: as §1
# [5] = molecular target: Fuc(a1-2)Gal(b1-3)[Fuc(a1-4)]GlcNAc(b1-2)Man(a1-3)[Fuc(a1-2)Gal(b1-3)[Fuc(a1-4)]GlcNAc(b1-2)Man(a1-3)]Man(b1-4)GlcNAc(b1-4)GlcNAc
# In short: as §1
# [6] = molecular target: Fuc(a1-2)Gal(b1-4)[Fuc(a1-3)]GlcNAc(b1-3)[Neu5Ac(a2-6)Gal(b1-4)GlcNAc(b1-6)]Gal(b1-4)Glc
# In short: as §1
# [7] = molecular target: Fuc(a1-2)[Gal(a1-3)]Gal(b1-3)GalNAc(b1-3)Gal(a1-4)Gal(b1-4)Glc
# In short: as §1
# [8] = molecular target: Fuc(a1-2)[Gal(a1-3)]Gal(b1-4)GlcNAc(b1-2)Man(a1-3)[Fuc(a1-2)[Gal(a1-3)]Gal(b1-4)GlcNAc(b1-2)Man(a1-6)]Man(b1-4)GlcNAc(b1-4)GlcNAc
# In short: as §1
# [9] = molecular target: Fuc(a1-2)[Gal(a1-3)]Gal(b1-4)GlcNAc(b1-3)[Fuc(a1-2)[Gal(a1-3)]Gal(b1-4)GlcNAc(b1-6)]GalNAc
# In short: as §1
# [10] = molecular target: Fuc(a1-2)[GalNAc(a1-3)]Gal(b1-4)GlcNAc(b1-2)Man
# In short: as §1
# [11] = molecular target: Fuc(a1-2)[GalNAc(a1-3)]Gal(b1-4)GlcNAc(b1-3)Gal(b1-4)GlcNAc(b1-3)Gal(b1-4)GlcNAc
# In short: as §1
# [12] = molecular target: Fuc(a1-3)[Gal(b1-4)]GlcNAc(b1-2)Man
# In short: as §1
# [13] = molecular target: Fuc(a1-3)[Gal(b1-4)]GlcNAc(b1-2)Man(a1-3)[Fuc(a1-3)[Gal(b1-4)]GlcNAc(b1-2)Man(a1-6)]Man(b1-4)GlcNAc(b1-4)[Fuc(a1-6)]GlcNAc
# In short: as §1
# [14] = molecular target: Fuc(a1-3)[Gal(b1-4)]GlcNAc(b1-3)Gal(b1-3)[Fuc(a1-4)]GlcNAc
# In short: as §1
# [15] = molecular target: Fuc(a1-3)[Gal3S(b1-4)]Glc
# In short: as §1
# Gal(a1-2)Gal = molecular target: Gal(a1-2)Gal
# In short: as §1
# [16] = molecular target: Gal(a1-3)Gal(b1-3)GlcNAc(b1-2)Man(a1-3)[Gal(a1-3)Gal(b1-3)GlcNAc(b1-2)Man(a1-6)]Man(b1-4)GlcNAc(b1-4)GlcNAc
# In short: as §1
# [17] = molecular target: Gal(a1-3)Gal(b1-3)GlcNAc(b1-6)GalNAc
# In short: as §1
# Gal(b1-3)GalNAc(b1-3)Gal = molecular target: Gal(b1-3)GalNAc(b1-3)Gal
# In short: as §1
# [18] = molecular target: Gal(b1-3)GlcNAc(b1-2)Man(a1-3)[Gal(b1-3)GlcNAc(b1-2)Man(a1-6)]Man(b1-4)GlcNAc(b1-4)[Fuc(a1-6)]GlcNAc
# In short: as §1
# [19] = molecular target: Gal(b1-3)GlcNAc(b1-3)Gal(b1-4)GlcNAc
# In short: as §1
# [20] = molecular target: Gal(b1-3)GlcNAc(b1-6)[Gal(b1-3)]GalNAc
# In short: as §1
# Gal(b1-3)GlcNAc6S = molecular target: Gal(b1-3)GlcNAc6S
# In short: as §1
# [21] = molecular target: Gal(b1-4)GalNAc(a1-3)[Fuc(a1-2)]Gal(b1-4)GlcNAc
# In short: as §1
# [22] = molecular target: Gal(b1-4)GlcNAc(b1-2)Man(a1-3)[Gal(b1-4)GlcNAc(b1-2)Man(a1-6)]Man(b1-4)GlcNAc(b1-4)[Fuc(a1-6)]GlcNAc
# In short: as §1
# [23] = molecular target: Gal(b1-4)GlcNAc(b1-2)Man(a1-3)[Man(a1-6)]Man(b1-4)GlcNAc(b1-4)GlcNAc
# In short: as §1
# [24] = molecular target: Gal(b1-4)GlcNAc(b1-3)Gal(b1-3)GlcNAc
# In short: as §1
# [25] = molecular target: Gal(b1-4)GlcNAc(b1-3)Gal(b1-4)GlcNAc(b1-3)Gal(b1-4)GlcNAc(b1-2)Man(a1-3)[Gal(b1-4)GlcNAc(b1-3)Gal(b1-4)GlcNAc(b1-3)Gal(b1-4)GlcNAc(b1-2)Man(a1-6)]Man(b1-4)GlcNAc(b1-4)[Fuc(a1-6)]GlcNAc
# In short: as §1
binder,measurement,setting,value
B1,glycan array binding signal (z-score),[1],0.142
same,glycan array binding signal (z-score),[2],3.91
same,glycan array binding signal (z-score),[3],0.516
same,glycan array binding signal (z-score),[4],-0.857
same,glycan array binding signal (z-score),[5],0.421
same,glycan array binding signal (z-score),[6],-0.781
same,glycan array binding signal (z-score),[7],-0.536
same,glycan array binding signal (z-score),[8],3.93
same,glycan array binding signal (z-score),[9],0.293
same,glycan array binding signal (z-score),[10],-0.111
same,glycan array binding signal (z-score),[11],-0.91
same,glycan array binding signal (z-score),[12],0.315
same,glycan array binding signal (z-score),[13],1.51
same,glycan array binding signal (z-score),[14],-0.716
same,glycan array binding signal (z-score),[15],-0.945
same,glycan array binding signal (z-score),Gal(a1-2)Gal,-0.863
same,glycan array binding signal (z-score),[16],4.66
same,glycan array binding signal (z-score),[17],1.31
same,glycan array binding signal (z-score),Gal(b1-3)GalNAc(b1-3)Gal,-0.588
same,glycan array binding signal (z-score),[18],2.73
same,glycan array binding signal (z-score),[19],-0.493
same,glycan array binding signal (z-score),[20],-0.028
same,glycan array binding signal (z-score),Gal(b1-3)GlcNAc6S,0.702
same,glycan array binding signal (z-score),[21],-0.448
same,glycan array binding signal (z-score),[22],2.53
same,glycan array binding signal (z-score),[23],1.4
same,glycan array binding signal (z-score),[24],0.201
same,glycan array binding signal (z-score),[25],5.99
